Measured values published in PubChem BioAssay (Tox21).
Results filed as inconclusive are left out. Activity calls are given as the source filed them. Unless noted, the call rests on the fitted dose curve; in most records, active means well fitted curve in the direction sought with a large enough effect in the repeat runs; inconclusive means weak or mixed curves; inactive means no such curve, though single readings can be large; an effect the other way counts as inactive or inconclusive.

Experiments:
[1] = A CellTox Green Cytotoxicity Assay to monitor cytotoxicity in HEK293 cells - 32 hour (AID 1224881); further: nearly all actives have a fitted effect of over 40% in size
In short: (§1)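 Cells (HEK293, 600/well) and dye reagent are dispensed together. After 5 h at 37 C, 23 nL compound is pinned in. Plates stay at 37 C for 40 h with fluorescence read at 0h, 8h, 16h, 24h, 32h and 40h.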

[2] = A CellTox Green Cytotoxicity Assay to monitor cytotoxicity in HepG2 cells - 0 hour (AID 1224882); further: nearly all actives have a fitted effect of over 35% in size
In short: (§2)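 Cells and non-lytic dye reagent are dispensed together (600 HepG2 cells/well) and incubated 5 h before DMSO compound transfer. Kinetic fluorescence is then recorded in the same wells during 40 h at 37 C.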

[3] = A CellTox Green Cytotoxicity Assay to monitor cytotoxicity in HepG2 cells - 32 hour (AID 1224883); further: nearly all actives have a fitted effect of over 50% in size
In short: as §2

[4] = A CellTox Green Cytotoxicity Assay to monitor cytotoxicity in HEK293 cells - 8 hour (AID 1224884); further: nearly all actives have a fitted effect of over 35% in size
In short: as §1

[5] = qHTS RealTime-Glo MT Cell Viability Assay in HepG2 cells - 16 hour (AID 1224885); further: nearly all actives have a fitted effect of over 50% in size
In short: (§3)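 qHTS, HepG2, 600 cells/well, RealTime-Glo (NanoLuc + prosubstrate) added with cells; 5 h preincubation; DMSO compound addition; 37 C; luminescence at 0/8/16/24/32/40 h.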

[6] = qHTS RealTime-Glo MT Cell Viability Assay in HEK293 cells - 8 hour (AID 1224887); further: nearly all actives have a fitted effect of over 50% in size; further: potency means the concentration at half of the fitted maximal effect
In short: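 Real-time viability in HEK293: signal arises when living cells convert a prosubstrate for NanoLuc in the medium, so luminescence tracks viable cell number. Compound (23 nL, DMSO) added 5 h post-seeding; kinetic reads at 0–40 h, 37 C.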

[7] = A CellTox Green Cytotoxicity Assay to monitor cytotoxicity in HEK293 cells - 16 hour (AID 1224888); further: nearly all actives have a fitted effect of over 35% in size
In short: as §1

[8] = A CellTox Green Cytotoxicity Assay to monitor cytotoxicity in HepG2 cells - 8 hour (AID 1224890); further: nearly all actives have a fitted effect of over 45% in size
In short: as §2

[9] = qHTS assay to identify small molecule antagonists of the estrogen receptor alpha (ER-alpha) signaling pathway using the BG1 cell line in the presence of 0.1 nM 17-beta-estradiol - cell viability counter screen (AID 1259241); further: nearly all actives have a fitted effect of over 40% in size
In short: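 VM7Luc4E2 cells (endogenous full-length ER-alpha, 4xERE-luciferase), cultured 5 days in charcoal-stripped serum, exposed to compounds with 0.1 nM 17beta-estradiol (final) for 22 hr at 37C. Viability read in same wells as live-cell protease fluorescence after 30 min.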

[10] = qHTS assay to identify small molecule antagonists of the androgen receptor (AR) signaling pathway using the MDA cell line in the presence of 0.5 nM R1881 - cell viability counter screen (AID 1259242); further: nearly all actives have a fitted effect of over 45% in size
In short: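 Steps: plate MDA-kb2 cells, rest 5 hr at 37C without CO2; pin in compounds in DMSO; add R1881 to 0.5 nM final; incubate 16 hr; add CellTiter-Fluor, 30 min; read fluorescence.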

[11] = target: Estrogen receptor (Homo sapiens) (UniProt P03372); assay: qHTS assay to identify small molecule antagonists of the estrogen receptor alpha (ER-alpha) signaling pathway using the BG1 cell line in the presence of 0.1 nM 17-beta-estradiol (AID 1259244); further: nearly all actives have a fitted effect of over 50% in size; further: potency means the concentration at half of the fitted maximal effect
Estrogen receptor (Homo sapiens), sequence (P03372 whole entry, looked up): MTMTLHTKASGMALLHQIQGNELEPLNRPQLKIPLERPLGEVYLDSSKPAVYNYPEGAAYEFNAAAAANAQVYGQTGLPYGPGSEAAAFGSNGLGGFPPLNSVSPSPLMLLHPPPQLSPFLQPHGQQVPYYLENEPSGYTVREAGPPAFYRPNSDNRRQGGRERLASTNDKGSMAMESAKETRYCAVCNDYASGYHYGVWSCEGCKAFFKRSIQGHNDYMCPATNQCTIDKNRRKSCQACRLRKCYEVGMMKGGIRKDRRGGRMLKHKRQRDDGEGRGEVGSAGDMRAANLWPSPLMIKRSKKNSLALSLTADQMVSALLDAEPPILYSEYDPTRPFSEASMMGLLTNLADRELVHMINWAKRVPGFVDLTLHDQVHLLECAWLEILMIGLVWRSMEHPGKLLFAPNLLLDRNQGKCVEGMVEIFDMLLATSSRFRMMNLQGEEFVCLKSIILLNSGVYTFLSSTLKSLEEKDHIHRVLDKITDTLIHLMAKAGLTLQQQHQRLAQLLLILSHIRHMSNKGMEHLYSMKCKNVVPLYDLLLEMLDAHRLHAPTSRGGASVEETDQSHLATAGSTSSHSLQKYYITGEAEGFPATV
In short: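 Antagonist mode: compounds in DMSO are pinned onto VM7Luc4E2 reporter cells, 0.1 nM final 17beta-estradiol is added, and after 22 h at 37C luciferase luminescence is measured with ONE-Glo.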

[12] = qHTS assay to identify small molecule HDAC inhibitors (AID 1259364);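 further: wild-type HCT-116 cells with endogenous class I/II HDAC activity; top concentration of the series differs between compounds; nearly all actives have a fitted effect of over 45% in size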
In short: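 Cells (HCT-116, wild type) are seeded at 1,500 per well, incubated overnight, treated with compound in DMSO for 2 hr, then developed with HDAC-Glo I/II reagent for 30 min at room temperature.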

[13] = qHTS assay to identify small molecule agonists of the sonic hedgehog signaling (Shh) pathway - cell viability counter screen (AID 1259366); further: nearly all actives have a fitted effect of over 50% in size; further: potency means the concentration at half of the fitted maximal effect
In short: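 NIH/3T3-derived Gli1-Luc reporter cells, 2,000 per well, received compound after 4 h and were treated about 23 h at 37C. Viability measured in the same wells by CellTiter-Fluor fluorescence after 1 h.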

[14] = qHTS assay to identify small molecule antagonists of the sonic hedgehog signaling (Shh) pathway - cell viability counter screen (AID 1259367); further: nearly all actives have a fitted effect of over 55% in size
In short: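 Viability was read by CellTiter-Fluor fluorescence in the same wells, reagent added 23 hr into compound treatment and incubated 1 hr at 37C. The 3T3 Gli1-Luc reporter cells (2,000/well) received conditioned medium after compound and ran 24 hr.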

[15] = qHTS assay to identify small molecule agonists of the sonic hedgehog signaling (Shh) pathway (AID 1259368; calls by dose curve;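 further: NIH/3T3-derived 3T3Gli1-Luc cells carrying a stable Gli1-driven firefly luciferase reporter; series mostly up to about 92 µM; nearly all actives have a fitted effect of over 15% in size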)
In short: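 Cells of a mouse NIH/3T3 clone stably expressing luciferase under the Gli1 transcriptional response element are exposed to test chemicals for 24 hr at 37 C. Pathway activation is detected as a rise in luminescence.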

[16] = qHTS RealTime-Glo MT Cell Viability Assay in HEK293 cells - 24 hour (AID 1224886)
In short: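 Assay medium contained NanoLuc luciferase plus cell-permeant prosubstrate, added with HEK293 cells at 600 cells/well. After 5 h at 37 C/5% CO2 compounds were added; plates stayed at 37 C for 40 h with serial luminescence reads.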

[17] = qHTS RealTime-Glo MT Cell Viability Assay in HepG2 cells - 0 hour (AID 1224889); further: nearly all actives have a fitted effect of over 50% in size
In short: as §3

[18] = qHTS assay to identify small molecule phospholipidosis (PLD) inducers (AID 1259344; active means well fitted curve in the direction sought with a large enough effect; an effect the other way counts as inactive or inconclusive; further: potency means the concentration at half of the fitted maximal effect)
In short: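 Phospholipid accumulation was scored by imaging: fixed, Hoechst-counterstained HepG2 cells stained with LipidTOX Red after 24 h compound exposure at 37 C. Read-outs were pit count and pit intensity per well or per cell, with amiodarone and DMSO controls.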

[19] = qHTS assay to identify small molecule HDAC inhibitors - cell viability counter screen (AID 1259365)
In short: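 Wild-type HCT-116 cells, 1,500/well, cultured overnight, then compound-treated 2 h at 37 C. Viability measured as ATP luminescence with CellTiter-Glo after 30 min at room temperature.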

[20] = target: Androgen receptor (Homo sapiens) (UniProt P10275); assay: qHTS assay to identify small molecule antagonists of the androgen receptor (AR) signaling pathway using the MDA cell line in the presence of 0.5 nM R1881 (AID 1259243); further: nearly all actives have a fitted effect of over 50% in size
Androgen receptor (Homo sapiens), sequence (P10275 whole entry, looked up): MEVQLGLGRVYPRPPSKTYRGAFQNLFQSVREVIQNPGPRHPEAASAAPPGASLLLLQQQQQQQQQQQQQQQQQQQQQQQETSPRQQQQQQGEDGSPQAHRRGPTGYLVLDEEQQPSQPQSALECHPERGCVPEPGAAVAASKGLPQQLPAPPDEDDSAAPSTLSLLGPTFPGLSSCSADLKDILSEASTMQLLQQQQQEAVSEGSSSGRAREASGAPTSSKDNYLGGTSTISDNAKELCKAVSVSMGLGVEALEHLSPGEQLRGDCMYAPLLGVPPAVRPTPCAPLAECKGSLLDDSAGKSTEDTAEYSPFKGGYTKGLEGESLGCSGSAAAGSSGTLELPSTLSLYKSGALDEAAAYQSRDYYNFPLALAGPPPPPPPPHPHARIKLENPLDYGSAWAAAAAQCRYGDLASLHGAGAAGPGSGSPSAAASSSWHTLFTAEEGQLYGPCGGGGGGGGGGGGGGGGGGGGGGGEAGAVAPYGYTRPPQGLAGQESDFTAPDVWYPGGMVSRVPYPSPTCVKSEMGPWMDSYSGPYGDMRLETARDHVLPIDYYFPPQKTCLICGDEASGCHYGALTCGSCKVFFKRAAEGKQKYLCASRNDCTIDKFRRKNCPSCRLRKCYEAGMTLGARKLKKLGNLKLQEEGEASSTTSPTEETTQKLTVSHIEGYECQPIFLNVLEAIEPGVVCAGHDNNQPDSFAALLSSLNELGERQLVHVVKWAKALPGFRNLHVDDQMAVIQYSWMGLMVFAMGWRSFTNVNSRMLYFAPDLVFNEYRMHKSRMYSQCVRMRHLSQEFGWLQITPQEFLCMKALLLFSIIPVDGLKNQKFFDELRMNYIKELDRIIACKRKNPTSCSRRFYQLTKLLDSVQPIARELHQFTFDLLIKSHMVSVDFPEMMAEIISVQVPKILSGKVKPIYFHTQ
In short: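 Stably transfected MDA-kb2 cells express luciferase from an MMTV promoter bearing both AR and GR response elements. Compounds plus 0.5 nM R1881 (final) were incubated 16 hr at 37C without CO2, then luminescence measured.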

Measured: Potency

CCCCCCCN
not listed: [16] | [17] | [18] | [19] | [20]
inactive: all other assays above

COc1cc2c(cc1OC)C(C(C(=O)N(CCc1ccc(OC)c(OC)c1OC)CCc1ccc(OC)c(OC)c1OC)c1ccccc1)=NCC2 (stereo not given)
active: [16] 3.38 µM | [6] 3.01 µM
not listed: [5] | [7] | [11] | [13] | [14] | [20]
inactive: all other assays above

CCCCNc1ccc(C(=O)OCCOCCOCCOCCOCCOCCOCCOCCOCCOC)cc1
active: [11] 8.41 µM
not listed: [6] | [14] | [16] | [20]
inactive: all other assays above

CC[N+]1(CC)CCC(=C(c2ccccc2)c2ccccc2)C1C (stereo not given)
not listed: [11] | [16] | [20]
inactive: all other assays above

C=CC(=O)OCCOc1ccccc1
active: [13] 68.5 µM
not listed: [7] | [11] | [16] | [18] | [19] | [20]
inactive: all other assays above

CCC(=O)O[C@]1(C(=O)CCl)[C@@H](C)C[C@H]2[C@@H]3CCC4=CC(=O)C=C[C@]4(C)[C@@]3(F)[C@@H](O)C[C@@]21C
not listed: [6] | [13] | [16] | [20]
inactive: all other assays above

CCOC(=O)C(F)(F)F
not listed: [6] | [11] | [16] | [18] | [20]
inactive: all other assays above

COc1cc2nc(N(C)CCCNC(=O)C3CCCO3)nc(N)c2cc1OC (stereo not given)
active: [11] 23.7 µM
not listed: [9] | [16] | [19] | [20]
inactive: all other assays above

CC(C)(COC(=O)c1ccccc1)COC(=O)c1ccccc1
not listed: [6] | [11] | [16] | [17] | [18] | [20]
inactive: all other assays above

O=C1[C@H]2CCCC[C@H]2C(=O)N1CCCCN1CCN(c2nsc3ccccc23)CC1
active: [18] 14.1 µM | [13] 15 µM
not listed: [6] | [9] | [10] | [12] | [14] | [16] | [20]
inactive: all other assays above

O=[N+]([O-])c1cccc(S(=O)(=O)O)c1
not listed: [6] | [10] | [11] | [13] | [16] | [18] | [20]
inactive: all other assays above

NS(=O)(=O)c1ccc(N2CCCCS2(=O)=O)cc1
not listed: [6] | [13] | [16] | [18]
inactive: all other assays above

O=C1OC(=O)C2C3C=CC(C3)C12 (stereo not given)
not listed: [6] | [11] | [16] | [18] | [20]
inactive: all other assays above

S=C([S-])NCCNC(=S)[S-].[Mn+2]
not listed: [7] | [11] | [13] | [16] | [18] | [20]
inactive: all other assays above

CN(C)C(=O)NC1(c2ccccc2)CCN(CC[C@@]2(c3ccc(F)c(F)c3)CN(C(=O)c3ccccc3)CCO2)CC1
not listed: [3] | [6] | [11] | [13] | [14] | [16] | [18] | [20]
inactive: all other assays above
